Results as given in PubChem BioAssay AID1159580 (chemical genetic matrix, 2015).
Where “and” joins values, the source holds several entries; their conditions need not be identical. Equal values may be shown once. The campaign covered roughly 5,500 compounds. About 2,000 (36%) were called active. About 18% were inconclusive and are not listed. Cut-off read from the data, not from the text of the source: active = normalized growth mostly below about 0.91 (no sharp cut-off); inconclusive = no clear call, values can overlap the other calls; inactive = mostly above about 0.92. The list shows a part of the results.

Assay: chemical genetic growth profiling, strain panel (AID 1159580);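 note: tested at 20 µM; growth read once vehicle control cultures reached saturation at 30 °C; 1 = growth at the plate median or of vehicle wells; lower values mean less growth of the strain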
Settings: S. cerevisiae deletion strains, growth OD

Measured: normalized growth

NCCC(=O)N[C@@H](Cc1cnc[nH]1)C(=O)O
inactive: locus YAL021C, strain ccr4, stronger effect = lower value 0.997 | locus YAL026C, strain drs2, stronger effect = lower value 1.01 | locus YAL030W, strain snc1, stronger effect = lower value 1.01 | locus YBL061C, strain skt5, stronger effect = lower value 1.01 | locus YBR009C, strain hhf1, stronger effect = lower value 1.01 | locus YBR021W, strain FUR4, stronger effect = lower value 1.06 | locus YBR023C, strain chs3, stronger effect = lower value 1 | locus YBR171W, strain sec66, stronger effect = lower value 1.02 | locus YBR229C, strain ROT2, stronger effect = lower value 0.993 | locus YBR231C, strain swc5, stronger effect = lower value 1.01 | locus YBR279W, strain paf1, stronger effect = lower value 1.01 | locus YCL011C, strain gbp2, stronger effect = lower value 1.01 | locus YCL016C, strain dcc1, stronger effect = lower value 1.01 | locus YCL029C, strain bik1, stronger effect = lower value 0.967 | locus YCL061C, strain MRC1, stronger effect = lower value 1.01 | locus YCL069W, strain vba3, stronger effect = lower value 1.01 | locus YCR088W, strain abp1, stronger effect = lower value 1.01 | locus YDL005C, strain med2, stronger effect = lower value 1.01 | locus YDL035C, strain GPR1, stronger effect = lower value 0.997 | locus YDL040C, strain nat1, stronger effect = lower value 0.998 | locus YDL074C, strain BRE1, stronger effect = lower value 1.01 | locus YDL101C, strain DUN1, stronger effect = lower value 0.994 | locus YDL134C, strain PPH21, stronger effect = lower value 1.04 | locus YDL185W, strain tfp1, stronger effect = lower value 0.957 | locus YDL192W, strain arf1, stronger effect = lower value 0.98 | locus YDR001C, strain nth1, stronger effect = lower value 1.01 | locus YDR069C, strain doa4, stronger effect = lower value 1.01 | locus YDR101C, strain arx1, stronger effect = lower value 0.99 | locus YDR137W, strain rgp1, stronger effect = lower value 1.01 | locus YDR159W, strain sac3, stronger effect = lower value 1.02 | locus YDR162C, strain NBP2, stronger effect = lower value 1.03 | locus YDR195W, strain ref2 0.978 | locus YDR297W, strain sur2, stronger effect = lower value 1.01 | locus YDR318W, strain mcm21, stronger effect = lower value 0.986 | locus YDR334W, strain swr1, stronger effect = lower value 1.01 | locus YDR335W, strain msn5, stronger effect = lower value 1.01 | locus YDR388W, stronger effect = lower value 0.979 | locus YDR392W, strain spt3, stronger effect = lower value 1.03 | locus YDR502C, strain sam2, stronger effect = lower value 0.997 | locus YEL003W, strain gim4, stronger effect = lower value 1.02 | locus YEL037C, strain rad23, stronger effect = lower value 1.01 | locus YEL061C, strain CIN8 (second series), stronger effect = lower value 1.01 | locus YEL061C, strain CIN8, stronger effect = lower value 0.997 | locus YER015W, strain faa2, stronger effect = lower value 1.01 | locus YER016W, strain bim1, stronger effect = lower value 1 | locus YER110C, stronger effect = lower value 0.972 | locus YER111C, strain swi4, stronger effect = lower value 0.992 | locus YER155C, strain BEM2 (second series), stronger effect = lower value 1.03 | locus YER155C, strain BEM2, stronger effect = lower value 0.999 | locus YER167W, strain BCK2, stronger effect = lower value 0.99 | locus YFR010W, strain ubp6, stronger effect = lower value 1.02 | locus YGL078C, strain dbp3, stronger effect = lower value 0.999 | locus YGL086W, strain mad1, stronger effect = lower value 1 | locus YGL167C, strain pmr1, stronger effect = lower value 1.01 | locus YGL173C, strain kem1, stronger effect = lower value 1.01 | locus YGL227W, strain vid30, stronger effect = lower value 1.01 | locus YGL240W, strain doc1, stronger effect = lower value 1.01 | locus YGL248W, strain PDE1, stronger effect = lower value 1 | locus YGL253W, strain hxk2, stronger effect = lower value 1.02 | locus YGR135W, strain pre9, stronger effect = lower value 0.977 | locus YGR229C, strain SMI1, stronger effect = lower value 1.02 | locus YGR252W, strain gcn5, stronger effect = lower value 1.05 | locus YHR013C, strain ard1, stronger effect = lower value 1.04 | locus YHR027C, strain rpn1, stronger effect = lower value 1.02 | locus YHR030C, strain SLT2, stronger effect = lower value 0.983 and 1.01 | locus YHR079C, strain IRE1 (second series), stronger effect = lower value 0.979 | locus YHR079C, strain IRE1, stronger effect = lower value 1.02 | locus YHR094C, strain hxt1, stronger effect = lower value 0.987 | locus YHR129C, strain ARP1, stronger effect = lower value 0.994 | locus YHR142W, strain chs7, stronger effect = lower value 1.03 | locus YHR200W, strain rpn10, stronger effect = lower value 0.986 | locus YIL066C, strain RNR3, stronger effect = lower value 1.01 | locus YIL073C, strain SPO22, stronger effect = lower value 0.942 | locus YIL125W, strain kgd1, stronger effect = lower value 0.975 | locus YIR030C, strain dcg1, stronger effect = lower value 0.983 | locus YJL092W, strain hpr5, stronger effect = lower value 1.01 | locus YJL095W, strain BCK1 (second series), stronger effect = lower value 1.02 | locus YJL095W, strain BCK1, stronger effect = lower value 1.02 and 1.01 | locus YJL115W, strain asf1, stronger effect = lower value 1.02 | locus YJL129C, strain trk1, stronger effect = lower value 1.02 | locus YJL134W, strain LCB3, stronger effect = lower value 0.988 | locus YJL154C, strain vps35, stronger effect = lower value 1.01 | locus YJL164C, strain tpk1, stronger effect = lower value 1.01 | locus YJL166W, strain qcr8, stronger effect = lower value 1.01 | locus YJL168C, strain set2, stronger effect = lower value 0.985 | locus YJL187C, strain SWE1 (second series), stronger effect = lower value 0.999 | locus YJL187C, strain SWE1, stronger effect = lower value 1 | locus YJR043C, strain POL32, stronger effect = lower value 1.02 | locus YJR066W, strain TOR1, stronger effect = lower value 0.968 | locus YKL009W, strain mrt4, stronger effect = lower value 0.94 | locus YKL068W, stronger effect = lower value 0.978 | locus YKL085W, strain MDH1 (second series), stronger effect = lower value 0.975 | locus YKL085W, strain MDH1, stronger effect = lower value 0.975 | locus YKL160W, strain elf1, stronger effect = lower value 1.01 | locus YKL190W, strain CNB1, stronger effect = lower value 0.991 | locus YKR001C, strain vps1, stronger effect = lower value 1.02 | locus YKR026C, strain gcn3, stronger effect = lower value 1.01 | locus YKR091W, strain srl3, stronger effect = lower value 1.01 | locus YLL001W, strain dnm1, stronger effect = lower value 1 | locus YLL026W, stronger effect = lower value 1.01 | locus YLL041C, strain sdh2, stronger effect = lower value 1.01 | locus YLR027C, strain aat2, stronger effect = lower value 0.997 | locus YLR039C, strain RIC1, stronger effect = lower value 1.01 | locus YLR058C, strain SHM2, stronger effect = lower value 0.987 | locus YLR102C, strain apc9, stronger effect = lower value 0.991 | locus YLR113W, strain HOG1, stronger effect = lower value 0.985 | locus YLR221C, strain rsa3, stronger effect = lower value 1.01 | locus YLR258W, strain gsy2, stronger effect = lower value 1.02 | locus YLR262C, strain YPT6 (second series), stronger effect = lower value 1.02 | locus YLR262C, strain YPT6, stronger effect = lower value 0.93 | locus YLR268W, strain sec22, stronger effect = lower value 0.982 | locus YLR320W, strain mms22, stronger effect = lower value 1.02 | locus YLR330W, strain CHS5, stronger effect = lower value 0.983 | locus YLR342W, strain FKS1 (second series), stronger effect = lower value 1.01 | locus YLR342W, strain FKS1, stronger effect = lower value 1.02 | locus YLR357W, strain rsc2, stronger effect = lower value 1.03 | locus YLR370C, strain arc18, stronger effect = lower value 1.01 | locus YLR371W, strain rom2, stronger effect = lower value 0.978 | locus YLR384C, strain iki3, stronger effect = lower value 1.02 | locus YLR418C, strain cdc73, stronger effect = lower value 1 | locus YML016C, strain PPZ1, stronger effect = lower value 0.992 | locus YML032C, strain rad52, stronger effect = lower value 0.976 | locus YML120C, strain ndi1, stronger effect = lower value 1.01 | locus YML124C, strain tub3, stronger effect = lower value 0.986 | locus YMR058W, strain fet3, stronger effect = lower value 1.02 | locus YMR078C, strain ctf18, stronger effect = lower value 0.984 | locus YMR125W, strain sto1, stronger effect = lower value 1.01 | locus YMR129W, stronger effect = lower value 1.01 | locus YMR205C, strain PFK2, stronger effect = lower value 1.01 | locus YMR223W, strain ubp8, stronger effect = lower value 0.979 | locus YMR231W, strain pep5, stronger effect = lower value 0.985 | locus YMR307W, strain GAS1, stronger effect = lower value 1.08 | locus YNL067W, strain RPL9B, stronger effect = lower value 1.01 | locus YNL071W, strain lat1, stronger effect = lower value 1.01 | locus YNL128W, strain TEP1, stronger effect = lower value 0.989 | locus YNL153C, strain GIM3, stronger effect = lower value 1.02 | locus YNL183C, strain NPR1, stronger effect = lower value 0.983 | locus YNL209W, strain ssb2, stronger effect = lower value 1 | locus YNL233W, strain BNI4, stronger effect = lower value 1.03 | locus YNL248C, strain rpa49, stronger effect = lower value 1.02 | locus YNL250W, strain rad50, stronger effect = lower value 0.97 | locus YNL271C, strain bni1, stronger effect = lower value 0.988 | locus YNL298W, strain CLA4, stronger effect = lower value 0.996 | locus YNL307C, strain MCK1, stronger effect = lower value 0.984 | locus YNL322C, strain KRE1 (second series), stronger effect = lower value 1.02 | locus YNL322C, strain KRE1, stronger effect = lower value 0.994 | locus YNR049C, strain mso1, stronger effect = lower value 1.01 | locus YNR052C, strain pop2, stronger effect = lower value 0.982 | locus YOL012C, strain htz1 0.915 | locus YOL147C, strain pex11, stronger effect = lower value 0.993 | locus YOR001W, strain rrp6, stronger effect = lower value 1.01 | locus YOR061W, strain CKA2, stronger effect = lower value 0.99 | locus YOR069W, strain VPS5, stronger effect = lower value 0.993 | locus YOR070C, strain gyp1, stronger effect = lower value 1.02 | locus YOR080W, strain dia2, stronger effect = lower value 1 | locus YOR083W, strain WHI5, stronger effect = lower value 1.02 | locus YOR106W, strain vam3, stronger effect = lower value 1.03 | locus YOR136W, strain idh2, stronger effect = lower value 0.99 | locus YOR144C, strain elg1, stronger effect = lower value 1.01 | locus YOR184W, strain ser1, stronger effect = lower value 1.01 | locus YOR231W, strain MKK1, stronger effect = lower value 1.02 | locus YOR265W, strain rbl2, stronger effect = lower value 0.999 | locus YOR270C, strain vph1, stronger effect = lower value 1.08 | locus YOR290C, strain snf2, stronger effect = lower value 1.02 | locus YOR316C, strain cot1, stronger effect = lower value 0.983 | locus YPL051W, strain arl3, stronger effect = lower value 1.01 | locus YPL055C, strain LGE1, stronger effect = lower value 1.03 | locus YPL078C, strain atp4, stronger effect = lower value 1.01 | locus YPL106C, strain sse1, stronger effect = lower value 1.02 | locus YPL240C, strain hsp82, stronger effect = lower value 1.01 | locus YPL241C, strain CIN2, stronger effect = lower value 0.996 | locus YPL256C, strain CLN2, stronger effect = lower value 1.04 | locus YPR119W, strain clb2, stronger effect = lower value 0.984 | locus YPR141C, strain kar3, stronger effect = lower value 0.973 | locus YPR163C, strain tif3, stronger effect = lower value 0.975 | locus YPR167C, strain met16, stronger effect = lower value 1.01 | strain wtn01, stronger effect = lower value 0.999
